Assay outcomes: PubChem, National Center for Advancing Translational Sciences (NCATS)
HP1b binding inh = inhibitors of HP1-beta chromodomain binding to methylated histone tails; P83916; AlphaScreen HP1-beta / biotin-H3K9me3 peptide binding; Potency, µM (doses to about 114 µM), for the others: at the highest dose activity change, negative = inhibition, usual class: inhibitors; hit rate 0.56% among 390,000; AID 540317; also: nearly all actives have a fitted effect of over 70% in size
Target sequence (P83916 whole entry, looked up): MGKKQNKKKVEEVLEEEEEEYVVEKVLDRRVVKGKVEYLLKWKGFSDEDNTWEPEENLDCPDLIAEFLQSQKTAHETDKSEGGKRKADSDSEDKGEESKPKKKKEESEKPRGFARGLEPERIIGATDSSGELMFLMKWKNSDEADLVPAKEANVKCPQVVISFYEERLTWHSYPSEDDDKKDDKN
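Compound inhibition of the preformed complex between 50 nM HP1-beta and 50 nM biotinylated H3K9me3 peptide was read by AlphaScreen. Buffer was PBS pH 7.4 with 0.01% Tween-20. Incubations ran 30 min at room temperature, with 10 ug/mL donor/acceptor beads.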
BAZ2B block = blocks human BAZ2B | hit rate 4.4% among 360,000 | Q9UIF8 | AlphaScreen BAZ2B-H3K14Ac peptide displacement | Potency, µM (highest dose often 114 µM), inactives show at the top dose activity change, negative = inhibition, usual class: inhibitors | AID 504333; also: % is scaled to controls: 0 for no effect and ±100 for the full control effect; nearly all actives have a fitted effect of over 60% in size
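Multi-concentration screen (max 110 uM) measuring displacement of acetylated histone H3 peptide from BAZ2B by AlphaScreen, using 50 nM protein, 50 nM peptide and 10 ug/mL streptavidin donor plus Ni-chelate acceptor beads.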
PLK1 PBD block = PLK1 (human) polo-box domain binding inhibition | P53350 | Plk1 PBD binding of FITC phosphopeptide, fluorescence polarization | AID 720504 | hit rate 2.8% among 360,000 | Potency, µM, for the others: max response, negative = inhibition, hits mostly inhibitors; also: series mostly up to about 57 µM; % is scaled to controls: 0 for no effect and ±100 for the full control effect; nearly all actives have a fitted effect of over 65% in size
Sfp PPTase inh = blocks B. subtilis Sfp PPTase activity; Q9F4F7; Biochemical Sfp PPTase activity, qHTS; Potency, µM, inactives show largest response in the series, negative = inhibition, most hits filed as inhibitors; hit rate 3.5% among 310,000; AID 1490;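 also: the enzyme is Sfp with the accession as filed and its product quenches rhodamine fluorescence; 0% = enzyme reaction without inhibitor and -100% = no enzyme wells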
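Compounds were incubated with enzyme (final 15 nM) for 15 min at room temperature before substrate addition started the reaction. Fluorescence at 525 nm excitation, 598 nm emission was recorded immediately and after 30 minutes.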
JMJD2A Tudor = JMJD2A Tudor domain (human) inhibition. O75164. AlphaScreen JMJD2A-Tudor / H3K4me3 peptide binding. Potency, µM (doses to about 114 µM), for the others: top-dose activity change, negative = inhibition, most hits filed as inhibitors. hit rate 4.4% among 390,000. AID 504339; also: % is scaled to controls: 0 for no effect and ±100 for the full control effect; nearly all actives have a fitted effect of over 50% in size
G9a block = G9a (human) methyltransferase inhibition | Q96KQ7 | G9a H3K9 monomethylation, AlphaScreen, 2 h | Potency, µM (highest dose often 102 µM), for inactives: at the highest dose activity, negative = inhibition, most hits filed as inhibitors | hit rate 8.8% among 350,000 | AID 504332; also: % is scaled to controls: 0 for no effect and ±100 for the full control effect; nearly all actives have a fitted effect of over 75% in size
Target sequence (Q96KQ7 913-1193 limits assumed): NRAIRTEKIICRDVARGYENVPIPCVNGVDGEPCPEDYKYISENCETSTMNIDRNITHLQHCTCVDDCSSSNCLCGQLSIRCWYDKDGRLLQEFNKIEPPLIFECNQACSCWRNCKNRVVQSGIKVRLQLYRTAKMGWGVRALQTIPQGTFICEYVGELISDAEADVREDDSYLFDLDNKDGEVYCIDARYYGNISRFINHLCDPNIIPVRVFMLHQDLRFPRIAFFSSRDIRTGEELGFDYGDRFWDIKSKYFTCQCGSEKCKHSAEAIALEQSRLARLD
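Readings reflect AlphaScreen signal from monomethyl-H3K9 antibody detection. HMT at 20 nM; substrate b-H3K9 500 nM; cofactor SAM 20 uM; 2 h RT reaction; compounds tested as titrations in qHTS with 15 min preincubation.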
* marks the source's active call; other numbers are inactive results; ? = inconclusive; . = not tested or not shown; ! = a repeat was not active; [ ] = another dose, or the depositor's remark. Only some compounds are listed: those with a hit (about 12% of all), similar ones and a draw of the others. Calls follow the shape of the dose curve; as a rule, active = well fitted curve in the direction sought with a large enough effect; inconclusive = small, poorly fitted or top-dose-only effect, or another doubt; inactive = no such curve, though single readings can be large; an effect the other way counts as inactive or inconclusive. Potency is read from the fitted curve at half-maximal effect.

SMILES	HP1b binding inh	BAZ2B block	PLK1 PBD block	Sfp PPTase inh	JMJD2A Tudor	G9a block
COC(=O)/C=C1\S/C(=N/N=C/c2ccc(Cl)cc2)NC1=O	2%	?	30µM*	13%	?	.
CC(=O)Nc1cccc(NC(=O)CSc2nnc(Cc3cccn3C)n2-c2ccc(F)cc2)c1	-14%	?	-2%	-23%	?	?
COc1ccc(C(=O)NC(=S)Nc2ccc(CN3CCOCC3)cc2)cc1	-6%	-34%	0%	-3%	-12%	45µM*
CCOC(=O)c1cccc(NC(=O)CCNS(=O)(=O)c2ccc3c(c2)CCN3C(=O)CC)c1	25%	-4%	-4%	19%	-6%	-2%
CCOC(=O)c1cccc(NC(=O)N2CCC(CN3CCCCCC3)CC2)c1	9%	-3%	.	.	-18%	-30%[59 µM]
CCn1cnc2cc(NS(=O)(=O)c3ccc(C)cc3)ccc21	22%	-30%	-5%	15%	-14%	-43%[59 µM]
CC(C)NC(=O)NC(=O)COC(=O)c1ccc([N+](=O)[O-])cc1Cl	33%	-38%	-8%	-1%	-14%	-3%
Cc1cc2cc3c(cc2nc1SCc1ccccn1)OCCO3	46%	-4%	0%	5%	6%	26%[59 µM]
Cc1ccc(NC(=O)CCS(=O)(=O)c2ccc(Br)cc2)nc1	3%	8%	12µM*	5%	20µM*	8%
COc1cc(/C=N/N2CCN(c3ccccc3)CC2)cc(OC)c1OC(C)=O	?	45µM*	-5%	2%	56µM*	18%[0.501 µM]
CN1C(=O)C2C(c3ccc(N(C)C)cc3)NN(Cc3ccccc3)C2C1=O (stereo not given)	?	40µM*	-3%	-5%	?	?
CC(=O)Nc1sc(N/N=C\c2ccc(O)cc2)nc1-c1cccs1	?	?	27µM*	?	40µM*	32µM*
CC(C)(C)c1ccc(C(=O)N2CCN(c3ccc(N4CCOCC4)nn3)CC2)cc1	25%	-1%	-3%	.	-15%	8%[2.33 µM]
Cc1oc2c(c1C(=O)Nc1cccc3ccccc13)CCCC2	?	-2%	3µM*	15%	?	2%[59 µM]
COc1ccc(C(CNC(=O)c2ccc(S(=O)(=O)N3CC(C)CC(C)C3)cc2)N(C)C)cc1 (stereo not given)	-23%	.	-9%	.	-24%	.
Cc1ccc(C(=O)Nc2ccc(Nc3ccccc3)cc2)cc1C	?	.	2%	.	?	.
CSc1ccccc1NC(=O)Cn1c([N+](=O)[O-])cnc1C	12%	2%	3%	21%	-3%	8%
Cc1ccc(C(C)C)c(OCCN2C(=O)NC(C)(C)C2=O)c1	24%	1%	-7%	23%	0%[57.1 µM]	-9%
COc1ccc(NC(=S)N(CCc2c(C)[nH]c3ccccc23)Cc2cccnc2)cc1	-16%	35µM*	-13%	2%	?	71µM*
O=C(CC1Oc2ccc(Cl)cc2NC1=O)NC1CCCCCC1 (stereo not given)	48%	10%	-8%	-8%	-8%	79µM*
Oc1ccc(/C=N/Nc2ccnc3cc(Cl)ccc23)cc1O	-19%	40µM*	-12%	?	-12%[11.4 µM]	?
COc1cc(CNCCC2CCOC(C)(C)C2)ccc1O (stereo not given)	13%	-2%	-1%	?	-19%	50µM*
COc1ccc(-c2csc(N(CCCN(C)C)C(=O)c3ccc(Br)cc3)n2)cc1	-14%	45µM*	4%	35µM*	-31%	9%[0.501 µM]
CN(C)CCCNc1oc(/C=C/c2cccs2)nc1S(=O)(=O)c1ccccc1	13%	?	-18%	-12%	-22%	.
C1=CCC(CN2CCN(C3CCCCCC3)CC2)CC1 (stereo not given)	?	45µM*	1%	?	1µM*	7.9µM*
SMILES	HP1b binding inh	BAZ2B block	PLK1 PBD block	Sfp PPTase inh	JMJD2A Tudor	G9a block
CS(=O)(=O)c1nc([N+](=O)[O-])nn1CCCc1ccccc1	12%	.	-20%	.	-17%	.
O=C(CSc1ccc(-c2cccs2)nn1)Nc1ccccc1	33%	-12%	-8%	12%	-7%	8%
COC(=O)C1CCN(C(=O)Cc2c(OC)ccc3cc(Br)ccc23)CC1	31%	?	-11%	56µM*	-19%	-32%
COC(=O)C(CC(=O)O)NCc1ccco1 (stereo not given)	3%	?	12µM*	?	20µM*	.
O=C(Nc1cccc2ncccc12)c1ccc(Cl)cc1	?	11µM*	-13%	-3%	3.2µM*	7.1µM*
S=c1[nH]nc(Cc2sc(-c3ccccc3)nc2-c2ccccc2)o1	2%	?	-26%	6%	-32%	28µM*
Cc1c(CC(=O)O)c(=O)oc2c(C)c3occ(-c4ccc(F)cc4)c3cc12	40%	?	-14%	35µM*	-33%	5%
CCOC(=O)c1nnn(-c2nonc2N)c1-c1ccc(F)cc1	35%	-2%	2%	10%	-3%	-8%
Cc1c(C)n(CC(O)CSc2ccccc2)c2ccccc12 (stereo not given)	.	.	2.4µM*	.	.	.
CC(=O)c1cccc(NS(=O)(=O)c2ccc(N/C=C\C(=O)c3ccc(F)cc3)cc2)c1	-2%	-29%[57.1 µM]	-5%	2%	-25%	?
O=C1CCCN1CCC1CCN(C2CC(=O)N(c3ccc(F)cc3)C2=O)CC1 (stereo not given)	44%	2%	-9%	-14%	-15%	14µM*
Cn1c(=O)c2ncn(CC(=O)NCCOCc3ccccc3Cl)c2n(C)c1=O	19%	4%	-10%	16%	-20%	-7%
CN(C)CCCn1c(=O)n(Cc2ccco2)c(=O)c2c3c(sc21)CCCCC3	-9%	-36%	-2%	20µM*	-33%	?
c1nc(NCCN2CCOCC2)c2sc3nc(N4CCOCC4)c4c(c3c2n1)CCC4	28%	1%	-7%	7%	-16%	50µM*
Cc1cc(C)cc(NC(=O)CSc2ccc(-c3cccs3)nn2)c1	40%	-27%	?	1%	-17%	22µM*
O=Cc1cc(Cl)ccc1OCCN1CCC(Cc2ccccc2)CC1	?	?	-7%	-24%	20µM*	25µM*
CCc1ccccc1NCC(=O)Nc1ccccc1C(=O)OC	33%	2%	2%	3%	1%	8%
